Experiment [1] in a line: qHTS assay to identify small molecule antagonists of the estrogen receptor alpha (ER-alpha) signaling pathway - cell viability counter screen (AID 743074; calls by dose curve;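 also: HEK293 cells carrying ER-alpha-UAS-bla reporter stimulated with 17beta-estradiol; nearly all actives have a fitted effect of over 45% in size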). For orientation: qHTS replaces the single test concentration by a dilution series.
In experiment [2] the target is Estrogen receptor (Homo sapiens) (UniProt P03372). Description: qHTS assay to identify small molecule agonists of the estrogen receptor alpha (ER-alpha) signaling pathway using the BG1 cell line (AID 743079). Also: nearly all actives have a fitted effect of over 20% in size. Also: potency is read from the fitted curve at half-maximal effect.
A short description of experiment [3]: qHTS assay to identify small molecule antagonists of the estrogen receptor alpha (ER-alpha) signaling pathway using the BG1 cell line - cell viability counter screen (AID 743081).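 Also: compound given together with 17beta-estradiol as the ER stimulus; series mostly up to about 70 µM; nearly all actives have a fitted effect of over 45% in size.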
The next experiment has as its target Aromatase (Homo sapiens) (UniProt P11511). The experiment is described as follows: qHTS assay to identify aromatase inhibitors (AID 743083). Also: series mostly up to about 70 µM; nearly all actives have a fitted effect of over 55% in size.
Experiment [4] is described as follows: qHTS assay to identify aromatase inhibitors - cell viability counter screen (AID 743084).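 Also: cells stimulated with testosterone during compound exposure; nearly all actives have a fitted effect of over 55% in size.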
Experiment [5] concerns the target Estrogen receptor (Homo sapiens) (UniProt P03372). The experiment is described as follows: qHTS assay to identify small molecule antagonists of the estrogen receptor alpha (ER-alpha) signaling pathway (AID 743069; active = well fitted curve in the direction sought with a large enough effect in the signal ratio in the repeat runs, not every such curve was filed as active; the % refers to the signal ratio). The method, boiled down: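 A 17beta-estradiol challenge was applied right after compound transfer to ER-alpha-UAS-bla HEK293 cells previously kept in charcoal-stripped serum. Plates stood 18 hr at 37C and 5% CO2; fluorescence was read following 2 hr FRET substrate loading at room temperature.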

For experiment [6] the target is unchanged. Description: qHTS assay to identify small molecule agonists of the estrogen receptor alpha (ER-alpha) signaling pathway (AID 743075; calls by dose curve;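 also: HEK293 GripTite cells with ER-alpha and UAS-driven beta-lactamase reporter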).
Experiment [7] can be described thus: qHTS assay to identify small molecule antagonists of the estrogen receptor alpha (ER-alpha) signaling pathway using the BG1 cell line (AID 743080; calls by dose curve;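 also: BG1 cells stimulated with 17beta-estradiol alongside compound; series mostly up to about 70 µM; nearly all actives have a fitted effect of over 25% in size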). The method, boiled down: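 Quantitative HTS on the Tox21 10K library: BG1 cells with endogenous ER-alpha and ERE-luciferase reporter, 17beta-estradiol stimulation, 21.5 h compound exposure, luminescence endpoint with parallel fluorescence cytotoxicity counter-read.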

Experiment [8] is described as follows: qHTS assay to identify small molecule antagonists of the thyroid receptor (TR) signaling pathway (AID 743065). Also: series mostly up to about 70 µM; nearly all actives have a fitted effect of over 55% in size. The gist of the method:
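GH3.TRE-Luc rat pituitary cells carrying two TR response elements driving luciferase were plated for 4 h, given compound plus 1 nM T3 (final), and incubated 23.5 h at 37 C. ONE-Glo luminescence measured reporter inhibition; CellTiter-Fluor fluorescence tracked cytotoxicity.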

In experiment [9] the test system is thyroid hormone receptor (rat, GH3 cells). Description: qHTS assay to identify small molecule agonists of the thyroid receptor (TR) signaling pathway (AID 743066; calls by dose curve).

Results filed as inconclusive are left out. More than one record can exist for a structure, and the calls need not agree. The source made the active and inactive calls. Unless noted, calls follow the shape of the dose curve; as a rule, active = well fitted curve in the direction sought with a large enough effect in the repeat runs; inconclusive = weak or mixed curves; inactive = no such curve, though single readings can be large; an effect the other way counts as inactive or inconclusive.

Chain of Estrogen receptor (Homo sapiens) (P03372 whole entry, looked up): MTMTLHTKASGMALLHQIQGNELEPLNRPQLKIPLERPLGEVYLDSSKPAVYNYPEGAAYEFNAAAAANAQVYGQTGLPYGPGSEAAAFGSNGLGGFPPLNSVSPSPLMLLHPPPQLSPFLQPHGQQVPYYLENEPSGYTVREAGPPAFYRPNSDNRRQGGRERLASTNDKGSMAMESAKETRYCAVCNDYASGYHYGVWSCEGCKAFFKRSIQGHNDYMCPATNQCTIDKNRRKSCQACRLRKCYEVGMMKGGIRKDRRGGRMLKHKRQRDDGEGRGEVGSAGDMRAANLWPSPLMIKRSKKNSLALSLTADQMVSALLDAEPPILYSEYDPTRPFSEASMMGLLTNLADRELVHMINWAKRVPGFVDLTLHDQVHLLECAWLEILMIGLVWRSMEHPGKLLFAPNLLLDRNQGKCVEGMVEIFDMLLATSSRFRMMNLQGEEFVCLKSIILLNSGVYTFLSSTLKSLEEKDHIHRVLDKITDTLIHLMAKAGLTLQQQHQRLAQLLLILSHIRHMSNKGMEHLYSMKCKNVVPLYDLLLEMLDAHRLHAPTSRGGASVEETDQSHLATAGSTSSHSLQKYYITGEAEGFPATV
Chain of Aromatase (Homo sapiens) (P11511 whole entry, looked up): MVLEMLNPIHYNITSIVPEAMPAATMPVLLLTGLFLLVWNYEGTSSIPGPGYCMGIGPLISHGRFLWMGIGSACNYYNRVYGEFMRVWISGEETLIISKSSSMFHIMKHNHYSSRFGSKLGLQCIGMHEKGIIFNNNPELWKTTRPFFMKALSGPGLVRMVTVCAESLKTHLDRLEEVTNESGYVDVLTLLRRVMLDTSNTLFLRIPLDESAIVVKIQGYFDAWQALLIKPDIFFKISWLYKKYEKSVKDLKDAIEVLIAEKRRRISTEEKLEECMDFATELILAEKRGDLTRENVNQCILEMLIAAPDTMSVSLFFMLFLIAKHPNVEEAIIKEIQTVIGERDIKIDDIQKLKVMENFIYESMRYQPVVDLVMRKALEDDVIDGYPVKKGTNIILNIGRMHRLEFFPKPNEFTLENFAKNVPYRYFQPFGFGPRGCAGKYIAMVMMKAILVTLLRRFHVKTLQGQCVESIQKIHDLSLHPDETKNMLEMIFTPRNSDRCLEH

As to `CC(=O)OCC(=O)[C@@]1(O)CC[C@H]2[C@@H]3CCC4=CC(=O)C=C[C@]4(C)[C@H]3[C@@H](O)C[C@@]21C`, the Potency result (in [1]; in the experiment with Aromatase (Homo sapiens)) was “inactive” each time. Further, in experiment [2], the Potency is 11.9 µM (active). For the same compound, the call in experiment [3] and in experiment [4] was inactive.
As for `CCN1CCN(C(=O)N[C@@H](C(=O)N[C@@H]2C(=O)N3C(C(=O)O)=C(CSc4nnnn4C)CS[C@H]23)c2ccc(O)cc2)C(=O)C1=O`, the outcome in experiment [5], in experiment [3] and in experiment [4] was inactive. Also, the Potency result (in experiment [1]; in experiment [6]; in experiment [2]; in experiment [7]; in the experiment with Aromatase (Homo sapiens)) was “inactive” each time.
`CCCCCCCCCCCC(C)=O`: the compound was classed as inactive in experiment [5], in experiment [3] and in experiment [4]. In addition, the Potency entry (in experiment [1]; in [7]; with Aromatase (Homo sapiens)) was “inactive” each time. The Potency in experiment [2] is 17.2 µM (active).
Consider `C=CCN(CC=C)CC=C`, for which the Potency entry (in experiment [8]; in experiment [9]; with Aromatase (Homo sapiens)) was “inactive” in each case. The compound was called inactive in [3] and in experiment [4].
Turning to `COC(=O)c1c(C)cc(O)c(C)c1O`, the Potency result (in experiment [8]; in experiment [1]; in experiment [7]; with Aromatase (Homo sapiens)) was “inactive” each time. In experiment [2], the Potency was 68.6 µM (active). For the same compound, the result in experiment [3] and in experiment [4] was inactive.
As for `C[C@H]1COc2c(C3(N)CC3)c(F)cc3c(=O)c(C(=O)O)cn1c23`, the Potency entry (in experiment [1]; with Aromatase (Homo sapiens)) was “inactive” each time. The compound was classed as inactive in [3] and in [4].
Take `CC(=O)Oc1ccc(C(C)=O)cc1`: the Potency entry (in experiment [8]; in [9]; in experiment [6]; in experiment [2]; in experiment [7]; with Aromatase (Homo sapiens)) was “inactive” in each case. For the same compound, the call in experiment [3] and in experiment [4] was inactive.
Take `O=CN1CCCCC1`: the call in experiment [5], in experiment [3] and in experiment [4] was inactive. Further, the Potency entry (in experiment [1]; in experiment [6]; in [2]; in experiment [7]; with Aromatase (Homo sapiens)) was “inactive” each time.
For `CC(C)(C)NCC(O)COc1cccc2c1CCC(=O)N2` (stereo not given), the Potency entry (in [1]; with Aromatase (Homo sapiens)) was “inactive” throughout. Moreover, the result in [3] was inactive.
For the compound `O=C(O)CCCCCCCCCC(=O)O`, the Potency entry (in experiment [9]; in experiment [1]; in experiment [6]; in experiment [2]; in [7]; with Aromatase (Homo sapiens)) was “inactive” in each case. Besides, the outcome in [5], in experiment [3] and in experiment [4] was inactive.
Regarding `CCCCNCC`, the Potency result (in experiment [1]; in experiment [6]; in experiment [2]; in experiment [7]; with Aromatase (Homo sapiens)) was “inactive” each time. Also, the result in experiment [3] and in [4] was inactive.
Regarding `CCO/C=C1\N=C(c2ccccc2)OC1=O`, the Potency entry (in [9]; in [1]; with Aromatase (Homo sapiens)) was “inactive” throughout. Moreover, the outcome in experiment [3] and in [4] was inactive.
Regarding `CC(=O)SC[C@@H](C)C(=O)N1CCC[C@H]1C(=O)N[C@@H](Cc1ccccc1)C(=O)O`, the outcome in experiment [5], in [3] and in experiment [4] was inactive. For the same compound, the Potency entry (in [1]; in experiment [6]; in experiment [2]; in [7]; in the experiment with Aromatase (Homo sapiens)) was “inactive” each time.
Take `CC/C=C\CCOC(=O)c1ccccc1`: the outcome in experiment [5], in [3] and in experiment [4] was inactive. Also, the Potency entry (in experiment [1]; in [6]; in experiment [2]; in experiment [7]; with Aromatase (Homo sapiens)) was “inactive” each time.
With `C=CC(=O)CC`, the Potency entry (in [9]; in [1]; in the experiment with Aromatase (Homo sapiens)) was “inactive” each time. Moreover, the outcome in [3] and in experiment [4] was inactive.
With `COC(=O)C(c1ccccc1Cl)N1CCc2sccc2C1` (stereo not given), the Potency result (in experiment [9]; in [1]; in experiment [7]; with Aromatase (Homo sapiens)) was “inactive” throughout. In addition, the call in experiment [3] and in experiment [4] was inactive.
With `CCCCC(CC)CCC(CC(C)C)OS(=O)(=O)O` (stereo not given), the compound was called inactive in experiment [5], in [3] and in [4]. Besides, the Potency entry (in [1]; in [6]; in [7]; with Aromatase (Homo sapiens)) was “inactive” in each case. The Potency in experiment [2] was 8.41 µM (active) and inactive.
`CCOC(=O)COc1ccc2c(C)c(CCN(CC)CC)c(=O)oc2c1Cl`: the Potency entry (in experiment [9]; in experiment [1]; in [6]; in experiment [2]; in experiment [7]; with Aromatase (Homo sapiens)) was “inactive” throughout. Moreover, the call in [3] and in [4] was inactive.
Regarding `CC1(C)S[C@@H]2[C@H](NC(=O)Cc3ccccc3)C(=O)N2[C@H]1C(=O)O` (tested in a mixture with another compound), the outcome in [5], in [3] and in experiment [4] was inactive. Also, the Potency result (in experiment [1]; in experiment [6]; in experiment [2]; in experiment [7]; with Aromatase (Homo sapiens)) was “inactive” throughout.
Regarding `COCCCOc1cc(C[C@@H](C[C@H](N)[C@@H](O)C[C@H](C(=O)NCC(C)(C)C(N)=O)C(C)C)C(C)C)ccc1OC`, the Potency result (in experiment [8]; in experiment [9]; in experiment [6]; in experiment [2]; in experiment [7]; with Aromatase (Homo sapiens)) was “inactive” throughout. Further, the call in experiment [3] and in experiment [4] was inactive.
Consider `CCCC[O][Al]([O]CCCC)[O]CCCC`, for which the Potency entry (in [1]; with Aromatase (Homo sapiens)) was “inactive” each time. Besides, the result in [3] and in experiment [4] was inactive.
On to `CC(C)(O)CCCC1=CCC(C=O)CC1` (stereo not given), for which the Potency entry (in experiment [9]; in experiment [1]; in experiment [6]; in [7]; with Aromatase (Homo sapiens)) was “inactive” each time. The compound was classed as inactive in experiment [5], in experiment [3] and in experiment [4]. In experiment [2], the Potency was 58.1 µM (active).
Turning to `BrCCOc1ccccc1`, the Potency result (in [1]; in [6]; in experiment [2]; in [7]; with Aromatase (Homo sapiens)) was “inactive” each time. In addition, the result in experiment [3] and in [4] was inactive.
As to `CCCCC(CC)COC(=O)CC#N` (stereo not given), the outcome in [5], in experiment [3] and in experiment [4] was inactive. Further, the Potency entry (in experiment [6]; in [2]; in experiment [7]; with Aromatase (Homo sapiens)) was “inactive” in each case.
For `N=C(N)N`, the Potency entry (in experiment [1]; with Aromatase (Homo sapiens)) was “inactive” each time. Moreover, the compound was called inactive in experiment [3] and in experiment [4].
With `CCCCCCC(O)CO` (stereo not given), the Potency result (in experiment [8]; in experiment [1]; in [6]; in [2]; in [7]; with Aromatase (Homo sapiens)) was “inactive” each time. For the same compound, the compound was classed as inactive in experiment [5], in experiment [3] and in [4].
Consider `C[C@]12C=CC(=O)C=C1[C@@H](F)C[C@@H]1[C@@H]2[C@@H](O)C[C@@]2(C)[C@H]1CC[C@]2(O)C(=O)CO`, for which the Potency entry (in [1]; in experiment [6]; with Aromatase (Homo sapiens)) was “inactive” each time. In addition, the compound was called inactive in experiment [3] and in experiment [4].
